HP1b chromo inh = blocks HP1-beta chromodomain binding to methylated histone tails; P83916; AlphaScreen HP1-beta / biotin-H3K9me3 peptide binding; Potency, µM (highest dose often 114 µM), for inactives: top-dose activity change, negative = inhibition, usual class: inhibitors; 390,000 tested, 0.56% active; AID 540317; also: potency is read from the fitted curve at half-maximal effect; nearly all actives have a fitted effect of over 70% in size
Target sequence (P83916 whole entry, looked up): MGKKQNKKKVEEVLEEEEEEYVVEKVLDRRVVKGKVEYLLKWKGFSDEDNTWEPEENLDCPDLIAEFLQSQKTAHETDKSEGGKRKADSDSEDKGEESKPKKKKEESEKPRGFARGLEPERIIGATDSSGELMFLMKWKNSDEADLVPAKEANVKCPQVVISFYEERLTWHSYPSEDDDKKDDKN
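AlphaScreen: HP1-beta (50 nM) preformed 30 min with biotin-H3(1-18)K9me3 peptide (50 nM) in PBS pH 7.4, 0.01% Tween-20. Compound added for 30 min at RT, then streptavidin donor/nickel chelate acceptor beads (10 ug/mL) for 30 min.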
PI5P4K alpha inh = inhibitors of human PI5P4K alpha; P48426; PI5P4Kalpha enzyme, ADP-Glo luminescence, 60 min; stronger effect = lower value; max response, %; 330,000 tested, 1.2% active; active = max response of -50% or lower; inconclusive = between -30% and -50%; inactive = -30% or higher; also: value at the top dose of about 77 µM; % is scaled to controls: 0 for no effect and ±100 for the full control effect
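Controls without substrate or without enzyme flank wells where PI5P4Kalpha converts substrate using 5 microM ATP (final). Incubation lasts 60 minutes at room temperature; ADP formed is read by ADP-Glo luminescence.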
JMJD2A Tudor = JMJD2A Tudor domain (human) inhibition; AID 504339; 390,000 tested, 4.4% active; AlphaScreen JMJD2A-Tudor / H3K4me3 peptide binding; Potency, µM (titrated, usually from 114 µM), without a hit: at the top dose activity change, negative = inhibition, hits mostly inhibitors; O75164; also: potency is read from the fitted curve at half-maximal effect; % is scaled to controls: 0 for no effect and ±100 for the full control effect; nearly all actives have a fitted effect of over 50% in size
PLK1 PBD inh = inhibitors of human PLK1 polo-box domain binding. P53350. Plk1 PBD binding of FITC phosphopeptide, fluorescence polarization. Potency, µM, for inactives: max response, negative = inhibition, most hits filed as inhibitors. 360,000 tested, 2.8% active; also: potency is read from the fitted curve at half-maximal effect; series mostly up to about 57 µM; % is scaled to controls: 0 for no effect and ±100 for the full control effect; nearly all actives have a fitted effect of over 65% in size
G9a inh = blocks human histone lysine methyltransferase G9a; Q96KQ7; G9a H3K9 monomethylation, AlphaScreen, 2 h; Potency, µM (titrated, usually from 102 µM), for inactives: at the highest dose activity, negative = inhibition, most hits filed as inhibitors; 350,000 tested, 8.8% active; AID 504332; also: potency is read from the fitted curve at half-maximal effect; % is scaled to controls: 0 for no effect and ±100 for the full control effect; nearly all actives have a fitted effect of over 75% in size
Target sequence (Q96KQ7 913-1193 limits assumed): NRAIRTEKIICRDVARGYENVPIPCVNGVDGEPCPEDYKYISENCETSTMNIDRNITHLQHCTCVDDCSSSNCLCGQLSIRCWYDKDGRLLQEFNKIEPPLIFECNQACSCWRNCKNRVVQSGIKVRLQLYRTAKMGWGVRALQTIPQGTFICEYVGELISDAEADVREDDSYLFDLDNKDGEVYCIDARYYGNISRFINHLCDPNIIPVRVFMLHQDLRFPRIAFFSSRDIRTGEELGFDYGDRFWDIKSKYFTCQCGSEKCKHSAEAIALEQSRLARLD
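G9a (20 nM) preincubated 15 min RT with compounds, then 500 nM biotinylated H3K9 peptide and 20 uM SAM added; 2 h RT reaction. Monomethyl-H3K9 product detected by AlphaScreen with anti-H3K9me1 antibody, streptavidin donor and anti-rabbit IgG acceptor beads.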
BAZ2B inh = BAZ2B (human) inhibition; Q9UIF8; AlphaScreen BAZ2B-H3K14Ac peptide displacement; Potency, µM (series often up to 114 µM), for the others: top-dose activity change, negative = inhibition, actives largely listed as inhibitors; 360,000 tested, 4.4% active; AID 504333; also: potency is read from the fitted curve at half-maximal effect; % is scaled to controls: 0 for no effect and ±100 for the full control effect; nearly all actives have a fitted effect of over 60% in size
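AlphaScreen luminescence quantifies BAZ2B engagement of H3K14Ac peptide; the protein and biotinylated peptide are both at 50 nM final, buffer PBS pH 7.4 with 0.01% Tween-20, all steps at room temperature.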
Starred values were filed as active, the others as inactive; ? = inconclusive; nt = no result shown; [ ] = another dose, or the depositor's remark. The list is not random: actives were taken first. Their share in the collection is about 12%. Unless noted, calls follow the shape of the dose curve; as a rule, active = well fitted curve in the direction sought with a large enough effect; inconclusive = small, poorly fitted or top-dose-only effect, or another doubt; inactive = no such curve, though single readings can be large; an effect the other way counts as inactive or inconclusive.

SMILES | HP1b chromo inh | PI5P4K alpha inh | JMJD2A Tudor | PLK1 PBD inh | G9a inh | BAZ2B inh
O=S(=O)(/N=C(/Nc1cccnc1Cl)c1ccccc1)c1ccccc1 | 29.1% | 0.5 | -12.2% | -4.6% | nt | nt
CN1CCN(c2ccc(S(=O)(=O)N3CCCCC3)cc2NC(=O)Cc2c(F)cccc2Cl)CC1 | -6.4% | 2.3 | -24.0% | 5.7% | 44.7µM* | -6.7%
COC(=O)c1ccc(/C=N/N2CCN(Cc3ccc(C)cc3C)CC2)cc1 | -29.0% | 17.1 | ? | -13.6% | ? | 39.8µM*
COC(=O)[C@@H](Cc1ccccc1)NC(=O)/C=C/[C@H]1O[C@@H](n2cnc3c(NC(=O)c4ccccc4)ncnc32)[C@H](O)[C@@H]1O | nt | -0.7 | nt | -12.7% | nt | nt
CN(C)c1ccc(NC(=O)CN2CCC(NC(=O)C3CCCCC3)CC2)cc1 | -18.4% | -0.5 | ? | -12.3% | ? | -38.0%
C/C=C/c1ccc(OCCCCOc2ccccc2F)c(OC)c1 | 188.3% | 3.9 | 75.5% | 1.5% | 69.7%[59 µM] | 185.8%
CCc1cccc(C)c1NC(=O)CNCc1ccccc1 | ? | 8.8 | 8.91µM* | 0.0% | 17.8µM* | 56.5%
Cc1ccc(OCC(=O)N2CC(C)CC(C)C2)c([N+](=O)[O-])n1 (stereo not drawn) | 18.5%[57 µM] | 4.0 | -2.1% | -2.5% | nt | nt
CC(Sc1nc2cc([N+](=O)[O-])ccc2n1-c1ccc(F)cc1)C(=O)NCc1ccc2c(c1)OCO2 (stereo not drawn) | -12.9% | -6.8 | ? | ? | ? | ?
CCN(CCCNC(=O)c1ccc(N2CCCC2=O)cc1)c1cccc(C)c1 | -11.7% | -2.5 | -22.7% | 1.2% | 28.2µM* | -37.2%
COc1cc(CNCc2cccc3ccccc23)cc(OC)c1 | 11.2% | -8.5 | 25.1µM* | 0.7% | 50.1µM* | 50.1µM*
C/C(=N\NC(=O)CSc1nc(C)cc(C)n1)c1cccs1 | 50.2% | 1.6 | -1.4% | -12.7% | -3.8%[59 µM] | 8.2%
COc1ccccc1CNC(=O)c1nn(C)c2c1CS(=O)(=O)c1ccccc1-2 | 49.0% | -7.5 | -9.0% | -7.3% | -0.6%[59 µM] | -14.9%
CC1(C)NC(=O)N(CCCCOc2cccc(C(F)(F)F)c2)C1=O | 15.2% | nt | -8.2% | -6.3% | -4.8%[59 µM] | 4.3%
Cc1ccc(/C=C/C(=O)Nc2cc(=O)n(C)c(=O)n2C)o1 | -29.5% | 0.1 | ? | -17.0% | 3.98µM* | -5.3%
COc1ccc2c(c1)c(=O)oc1cc(OCC(=O)NC3CC3)ccc12 | 3.6% | -27.7 | -33.7% | -11.3% | ? | ?
CN(C(=O)COC(=O)c1c2c(nc3ccccc13)CCCC2)c1c(N)n(Cc2ccccc2)c(=O)[nH]c1=O | 9.6% | 8.1 | -12.2% | 6.4% | ? | -1.1%
COc1ccc2c(c1)nc(SCC(=O)c1cccs1)n2C | 1.5% | nt | 79.4µM* | -24.2% | 44.7µM* | -18.2%[57.1 µM]
CCCCN(C)C(=O)CN1C(=O)c2cccnc2Oc2ccc(Cl)cc21 | 8.5% | nt | -18.8% | nt | -0.7%[59 µM] | -2.7%
O=[N+]([O-])c1cc(F)c2cccnc2c1O | 10.7% | -8.1 | 10µM* | ? | 8.91µM* | 11.2µM*
Cn1cc(Br)c(C(=O)n2cc(Br)cn2)n1 | -12.4% | -19.6 | ? | 16.8µM* | 6.1% | -19.3%
COc1cccc(/C=C/C(=C2/C(=O)N(c3ccccc3)N=C2C)c2ccccc2)c1OC | -35.5% | 4.6 | ? | 1.8% | 1.41µM* | 4.47µM*
CCc1nnc2n1N=C(c1ccc(OC)cc1)CS2 | 31.5% | nt | -21.6% | -7.5% | -18.8%[59 µM] | -4.6%
CC1CN(S(=O)(=O)c2cccc(C(=O)OCCOc3ccccc3)c2)CC(C)O1 (stereo not drawn) | 46.7% | 8.3 | 15.8% | 1.0% | 4.7%[12.7 µM] | 5.8%
COc1ccccc1C(=O)NNC(=O)C(=O)Nc1ccc(C)c(Cl)c1 | -19.7%[57 µM] | -1.7 | -15.5% | 29.9µM* | -6.1% | -22.3%
SMILES | HP1b chromo inh | PI5P4K alpha inh | JMJD2A Tudor | PLK1 PBD inh | G9a inh | BAZ2B inh
CC(C)(C)c1ccc(O)c(O)c1 | ? | -88.1* | 12.6µM* | -8.5% | 9.1%[0.501 µM] | -7.6%
CCCS(=O)(=O)Nc1ccc(N2CCCCC2)c(S(=O)(=O)Nc2ccccc2OC)c1 | -23.7% | -5.7 | -25.5% | 23.8µM* | 11.2µM* | -31.4%
Cc1cnc(NC(=O)COc2ccccc2Cl)s1 | 9.9% | nt | -18.2% | -5.5% | 56.2µM* | 1.2%
Cc1cccc(-[n+]2c(C)cc(C)c3c(=O)[nH]c(=O)[nH]c32)c1 | 22.5% | -5.2 | -1.3% | -10.2% | 50.1µM* | 2.2%
O=C(NCc1ccc2c(c1)OCO2)c1ccc2c(c1)N(Cc1ccccc1F)C(=O)c1ccccc1S2=O (stereo not drawn) | 17.2% | nt | -21.2% | nt | 2.9%[59 µM] | -18.4%
NS(=O)(=O)c1ccc(-c2ccc(C=C3C(=O)c4ccccc4C3=O)o2)cc1 | 51.8% | 1.2 | -4.3% | -1.7% | 17.8% | -1.4%
C=CCn1c(CC#N)nnc1N1CCOCC1 | 21.0% | nt | ? | 1.1% | ? | 50.1µM*
Cc1c([S+](=O)([O-])N2CCN([S+](=O)([O-])c3c(F)cccc3F)CC2)sc2ccc(Cl)cc12 | nt | nt | -18.5% | nt | nt | nt
Cn1cncc1C#Cc1ccc2cc(CCCO)oc(=O)c2c1 | 26.1% | 1.5 | -25.5% | -6.6% | 9.4%[0.501 µM] | -0.7%
CCN(CC)C(=O)[C@H]1C[C@H](CC(=O)NCc2ccc(OC)c(OC)c2)C(=O)N2CCc3c([nH]c4cc(-c5ccco5)ccc34)[C@]12C | -18.9% | 4.6 | ? | 1.4% | nt | nt
O=C(N/N=C/c1cccn1-c1ccc([N+](=O)[O-])cc1)C(O)c1ccccc1 (stereo not drawn) | -14.0% | nt | ? | -7.8% | 44.7µM* | ?
CC(C)OC(=O)c1cc(-c2ccc(C=O)o2)ccc1Cl | 13.5% | -23.1 | 5.3% | -9.5% | ? | -32.6%
COc1ccc(C)cc1NC(=O)c1cccc(C(=O)Nc2cc(C)ccc2OC)c1 | 55.0% | 2.8 | 0.0% | 2.7% | 5.0%[0.501 µM] | 6.2%
CC(c1ccccc1)N1C(=O)CC(Sc2ncccc2C(=O)O)C1=O (stereo not drawn) | 31.7% | nt | -15.7% | -8.5% | 22.4µM* | 3.1%
NS(=O)(=O)c1cccc(NC(=S)NCc2ccc3c(c2)OCO3)c1 | 3.3% | -8.3 | -19.6% | ? | 50.1µM* | -19.2%
CCC(CC)C1C(C#N)=C(N)SC(N)=C1C#N | 55.0% | -10.3 | ? | -10.8% | ? | -2.3%
COC(=O)c1ccccc1NC(=O)COC(=O)CSc1nnc(N)s1 | 25.1% | -6.4 | -23.1% | -14.1% | 28.2µM* | -4.0%
CCN1CCN(c2ccc(NC(=O)c3ccc4c(c3)[nH]c(=O)n4Cc3ccc(F)cc3)cc2)CC1 | -6.2% | -8.7 | ? | -3.0% | 50.1µM* | ?
CCOC(=O)[C@]12Cc3c(cc(OC)c(OC)c3OC)[C@H]1N(Cc1ccccc1)C(=O)c1cc(OC)ccc12 | nt | 5.0 | nt | 7.52µM* | nt | nt
O=C(COc1cccc2ccccc12)N1CCN(c2ccccc2)CC1 | 2.9% | 2.8 | ? | -9.2% | ? | -2.7%
